Results as given in article PMC4336329 (PLoS ONE, 2015).
In all, about 310,000 compounds went through this assay and about 14,000 (4.5%) showed an effect of 50% or more. The effect is printed as a negative number. The full list was thinned out, with strong results kept by preference.

Target: human ether-à-go-go-related gene (hERG) potassium channel (human, UniProt Q12809)
Assay: primary screen, population patch clamp on CHO cells stably expressing hERG; higher = less effect of the substance
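Also: peak tail current of the secondary pulse compared with the same well before compound.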

human ether-à-go-go-related gene (hERG) potassium channel, sequence (Q12809 whole entry, looked up): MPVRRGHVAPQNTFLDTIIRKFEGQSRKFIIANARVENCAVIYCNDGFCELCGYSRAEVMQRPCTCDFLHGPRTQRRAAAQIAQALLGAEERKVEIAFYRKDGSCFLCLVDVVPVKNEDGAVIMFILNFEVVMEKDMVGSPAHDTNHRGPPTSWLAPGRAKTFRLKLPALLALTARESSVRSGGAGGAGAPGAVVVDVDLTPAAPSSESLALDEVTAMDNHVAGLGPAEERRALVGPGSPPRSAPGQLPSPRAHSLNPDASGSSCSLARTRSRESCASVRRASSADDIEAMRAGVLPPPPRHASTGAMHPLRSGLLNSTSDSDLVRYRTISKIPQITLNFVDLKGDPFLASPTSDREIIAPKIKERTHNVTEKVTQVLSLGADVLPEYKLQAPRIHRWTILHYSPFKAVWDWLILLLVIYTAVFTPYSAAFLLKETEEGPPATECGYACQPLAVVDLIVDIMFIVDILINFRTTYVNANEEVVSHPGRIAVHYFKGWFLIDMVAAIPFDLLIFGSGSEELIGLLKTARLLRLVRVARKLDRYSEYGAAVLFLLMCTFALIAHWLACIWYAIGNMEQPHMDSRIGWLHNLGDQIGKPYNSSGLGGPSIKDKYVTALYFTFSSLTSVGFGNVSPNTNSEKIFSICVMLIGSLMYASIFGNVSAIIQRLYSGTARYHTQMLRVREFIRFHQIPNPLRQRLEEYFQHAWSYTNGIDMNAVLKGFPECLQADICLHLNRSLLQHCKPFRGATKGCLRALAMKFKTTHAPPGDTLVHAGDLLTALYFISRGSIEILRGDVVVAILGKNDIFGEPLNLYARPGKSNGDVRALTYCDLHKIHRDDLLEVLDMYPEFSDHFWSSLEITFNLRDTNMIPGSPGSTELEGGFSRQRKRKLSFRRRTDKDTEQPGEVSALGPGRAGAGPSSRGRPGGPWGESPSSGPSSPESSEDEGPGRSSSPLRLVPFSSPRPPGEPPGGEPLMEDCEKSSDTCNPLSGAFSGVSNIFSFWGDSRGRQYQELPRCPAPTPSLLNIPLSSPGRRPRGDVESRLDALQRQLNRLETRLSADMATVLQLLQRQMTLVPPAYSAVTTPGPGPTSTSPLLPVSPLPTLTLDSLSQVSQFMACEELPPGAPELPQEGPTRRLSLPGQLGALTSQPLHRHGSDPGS

Compound	hERG current change (%, negative = inhibition) at 10uM [%]
NC(=O)c1ccsc1NC(=O)CS(=O)(=O)c1ccc(Cl)cc1	-75.7
CCOC(=O)c1cc2c(ccn2C)n1Cc1ccccc1C	11.8
COc1ccc(C(CC(=O)O)NC(=O)COc2cc(C)ccc2C)cc1OC (stereo not drawn)	21.2
COC(=O)C1=C(N)Oc2cc(C)[nH]c(=O)c2C1c1ccccc1OC (stereo not drawn)	9.48
CC(=O)O.CC(=O)Oc1ccc2c(c1)OC(c1ccccc1)CC21CC(C)(C)NC(=O)N1 (stereo not drawn)	3.82
COc1cccc(CCNC(=O)CC2C(=O)NCCN2CC(C)(C)C)c1 (stereo not drawn)	15.8
CC1CC(C)CN(C(=O)CCCn2c(=S)[nH]c3ccccc3c2=O)C1 (stereo not drawn)	-3.01
O=C(c1ccc(NC2=NC3CS(=O)(=O)CC3S2)cc1)N1CCN(c2ccc(F)cc2)CC1 (stereo not drawn)	6.4
Nc1c2c(nc3ccc(Br)cc13)N(c1ccccc1)CC2.O=C(O)C(=O)O	-21.3
C=CCn1c(Cc2ccccc2)n[nH]c1=S	11.7
COc1ccc(CCN(C)C(=S)Nc2ccc(SC(F)F)cc2)cc1OC	-74.7
CCn1c(SCC(=O)c2ccc(OC)cc2)nnc1C1CC1	6.73
CCOc1ccc(OCc2cccc(C(=O)N3CCCCCC3)c2)cc1	-69.3
NC(=O)N/N=C/c1cc(Br)ccc1OCC(=O)NCc1ccccc1	-6.43
Cc1ccc(C(=O)NC(=S)NCCCN2CCOCC2)cc1	-7.43
O=c1c2[nH]c3ccccc3c2ncn1Cc1ccccn1	-0.569
Cc1cccc(C)c1NC(=O)CNc1ccccc1	5.02
Cc1ccc(S(=O)(=O)N2C(=O)CCC2C(=O)Nn2cnnc2)cc1 (stereo not drawn)	5.62
c1ccc(CCN(Cc2ccccc2)Cc2nc(C3CC3)no2)cc1	10.2
CN1C(=O)/C(=C/c2cccc(Cl)c2)Sc2ccc(C(=O)N3CCOCC3)cc21	-50.3
COc1ccc(CCNS(=O)(=O)c2cc(/C=C/C(=O)O)ccc2C)cc1OC	8.58

Compound	hERG current change (%, negative = inhibition) at 10uM [%]
COc1ccc(CNCC(O)(c2ccccc2)c2ccccc2)cc1OC	-60
CN(CCc1ccccc1)C1CCCN(C(=O)Cn2cccn2)C1 (stereo not drawn)	-1.49
O=C(NCCc1ccccc1)C1CCN(Cc2ccccc2F)CC1.O=C(O)C(=O)O	1.53
C=C(Cl)COc1ccc2c(CCCC)cc(=O)oc2c1	-24.9
COc1ccc(C2CC(c3ccc(C)o3)=NN2C(C)=O)cc1 (stereo not drawn)	7.14
O=C(OCC(=O)N(CCc1ccccc1)Cc1ccccc1)c1ccccc1[N+](=O)[O-]	1.95
Cc1cnc(NC(=O)CSc2c(Cl)cccc2Cl)s1	-6.06
CC(C)C(C)NC(=O)CSc1ccc(S(=O)(=O)N2CCOCC2)cn1 (stereo not drawn)	-1.56
NC(=O)C1CCCN(Cc2ccc(Cl)cc2)C1 (stereo not drawn)	0.421
CC(C)[C@@H](COc1ccccc1)N1CCN(Cc2ccccc2)CCC1=O	-29.6
O=c1cccc2n1C[C@@H]1C[C@@H]2CN(CC(O)c2ccc([N+](=O)[O-])cc2)C1 (stereo partly drawn)	-49
COC(=O)c1ccc(NC(=S)NC2CCc3ccccc32)cc1 (stereo not drawn)	-13.9
CCOC(=O)c1c(NC(=O)c2ccco2)sc2c1CCCC2	4.29
CC1CCN(C(=O)CN(c2ccccc2)S(=O)(=O)N(C)C)CC1	14.2
COc1ccc(-n2c(-c3ccc(Br)cc3)c[n+]3c2CCCCC3)cc1.[Br-]	-80.3
O=C(CSc1nc2nn(-c3ccccc3)c(=O)c-2c2n1CCCCC2)NCCCc1ccccc1	-63.1
Cc1cc(=O)oc2cc(NC(=O)C3CC(=O)N(Cc4ccccc4)C3)ccc12 (stereo not drawn)	5.29
COc1ccc(-n2c(-c3ccccc3)c[n+]3c2CCC3)cc1.[Br-]	-20.5
O=C1CCN(Cc2ccc(Br)cc2)CCN1[C@H](CO)Cc1ccccc1	-10.4
CS(=O)(=O)N1CCC(C(=O)N2CCC(Cc3ccccc3)CC2)CC1	-15.1
COc1ccc(NS(=O)(=O)c2cccc(C(=O)N3CCN(Cc4ccc5c(c4)OCO5)CC3)c2)cc1	-76.8
